Measured values taken from PubChem BioAssay (NCATS).
Records with an inconclusive call do not appear. Calls of active or inactive are those of the source. Calls follow the shape of the dose curve; as a rule, active = well fitted cell-killing curve with a large enough effect; inconclusive = small, poorly fitted or top-dose-only effect; inactive = no such curve, though single readings can be large or run the other way.
Potency is read from the fitted curve at half-maximal effect.

Experiment: qHTS of pediatric cancer cell lines to identify multiple opportunities for drug repurposing: Primary screen for SJ-GBM2 cells (AID 1347091)
Details: SJ-GBM2 viability, CellTiter-Glo luminescence, 48 h; series mostly up to 46 µM
How it was run: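 Cell viability, CellTiter-Glo luminescence; 500-1,000 cells/well, 8- or 11-point titration, 48 h compound exposure at 37 degrees C, 5% CO2. Controls: DMSO neutral, bortezomib 2.3 µM final as positive.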
In the case of `COc1cc2c(cc1O)CCC1C2CC[C@@]2(C)C1CC[C@@H]2O` (some centres not stated), the Potency is reported as 0.833 µM (active).
For `C=Cc1c(C)c2cc3nc(cc4[nH]c(cc5nc(cc1[nH]2)C(C)=C5CCC(=O)O)c(CCC(=O)OC)c4C)[C@@]1(C)C3=CC=C(C(=O)OC)[C@H]1C(=O)OC`, the Potency was 0.59 µM (active).
For `CCc1ccc(C(=O)Nc2cc(CN3CCN(C)CC3)cc(C(F)(F)F)c2)cc1C#Cc1cnc2ccnn2c1`, the Potency was 9.35 µM (active).
With `CC(=O)N[C@@H]1[C@H](O[C@@H]2c3ccc(c(Cl)c3)Oc3cc4cc(c3O[C@H]3O[C@H](CO)[C@@H](O)[C@H](O)[C@H]3NC(=O)CCCCCCCC(C)C)Oc3ccc(cc3Cl)C[C@H]3NC(=O)[C@H](N)c5ccc(O)c(c5)Oc5cc(O)cc(c5)[C@H](NC3=O)C(=O)N[C@H]4C(=O)N[C@H]3C(=O)N[C@@H]2C(=O)N[C@@H](C(=O)O)c2cc(O)cc(O[C@H]4O[C@H](CO)[C@@H](O)[C@H](O)[C@H]4O)c2-c2cc3ccc2O)O[C@H](CO)[C@@H](O)[C@@H]1O` the Potency was “inactive”.
For `Cc1[nH]c(C=C2C(=O)Nc3ccccc32)c(C)c1CCC(=O)O`, the Potency was 0.935 µM (active).
In the case of `COc1cc2ncnc(Nc3cccc(Br)c3)c2cc1OC`, the Potency is reported as 20.9 µM (active).
For `N[C@H]1CN(c2c(F)cc3c(=O)c(C(=O)O)cn(C4C[C@@H]4F)c3c2Cl)CC12CC2` (some centres not stated), the Potency was “inactive”.
With `CC(C)Oc1ccc(C(=O)N[C@H](CNC(=O)CN(C)C)Cc2ccc(-c3cn4cccc([C@H](C)O)c4n3)cc2)cc1Cl` the Potency was 0.148 µM (active).
With `Nc1nc(N)c2nc(-c3cccc(O)c3)c(-c3cccc(O)c3)nc2n1` the Potency was 8.33 µM (active).
With `COc1cc(OC)cc(-c2ccc3ncc4ccc(=O)n(-c5ccc(N6CCNCC6)c(C(F)(F)F)c5)c4c3c2)c1` the Potency was 4.18 µM (active).
With `CN(N=O)C(=O)N[C@H]1C(O)OC(CO)[C@@H](O)[C@H]1O` (some centres not stated) the Potency was “inactive”.
For `COc1cc(N2CCC(C(N)=O)CC2)ccc1Nc1nc(N)c(Cl)c(Nc2ccccc2S(=O)(=O)C(C)C)n1`, the Potency was “inactive”.
In the case of `C[C@H](CCC(=O)O)[C@H]1CCC2C3C[C@H](O)[C@@H]4C[C@H](O)CC[C@]4(C)C3CC[C@@]21C` (some centres not stated), the Potency is reported as “inactive”.
For `CC(C)[C@H](CO)Nc1nc(Nc2cccc(Cl)c2)c2ncn(C(C)C)c2n1`, the Potency was 16.6 µM (active).
In the case of `CC(C)NC[C@@H](C(=O)N1CCN(c2ncnc3c2[C@H](C)C[C@H]3O)CC1)c1ccc(Cl)cc1`, the Potency is reported as 3.32 µM (active).
With `COC(=O)C=CC(=O)OC` the Potency was “inactive”.
With `COc1ccc(C(C)=O)c(O)c1` the Potency was “inactive”.
In the case of `O=C1NC(O)CCN1[C@@H]1O[C@H](CO)[C@H](O)[C@H]1O` (some centres not stated), the Potency is reported as “inactive”.
In the case of `NC(=NCCCCCCN=C(N)N=C(N)Nc1ccc(Cl)cc1)N=C(N)Nc1ccc(Cl)cc1`, the Potency is reported as 13.2 µM (active).
For `CCN(CC)Cc1ccc2cc(COC(=O)Nc3ccc(C(=O)NO)cc3)ccc2c1`, the Potency was 0.743 µM (active).
For `COc1ccc(S(=O)(=O)Nc2cccnc2Nc2ccc(O)cc2)cc1`, the Potency was 0.0235 µM (active).
For `CNC(=O)c1cccc(-c2ccc3c(N4CCOC[C@H]4C)nc(N4CCOC[C@H]4C)nc3n2)c1`, the Potency was 0.105 µM (active).
In the case of `NC1=N[C@H]2[C@H](CS[C@H]2CCCCC(=O)O)N1`, the Potency is reported as “inactive”.
In the case of `C=CCNc1c(O)cc2c(O)c1C[C@@H](C)C[C@H](OC)[C@@H](O)[C@@H](C)C=C(C)[C@H](OC(N)=O)[C@@H](OC)C=CC=C(C)C(=O)N2`, the Potency is reported as 0.526 µM (active).
In the case of `Cn1cnc(=N)c2[nH]cnc21`, the Potency is reported as 1.48 µM (active).
For `O=C(NC1CC1)c1cccc(-c2ccc3c(NC(=O)C4CC4)n[nH]c3c2)c1`, the Potency was 13.2 µM (active).
For `CN[C@@H]1C[C@H]2O[C@@](C)([C@H]1OC)n1c3ccccc3c3c4c(c5c6ccccc6n2c5c31)C(=O)N[C@H]4O`, the Potency was 0.118 µM (active).
In the case of `CN(CC(=O)N(Cc1ccc(C2CCCCC2)cc1)c1ccc(C(=O)O)c(O)c1)S(=O)(=O)c1c(F)c(F)c(F)c(F)c1F`, the Potency is reported as 11.8 µM (active).
For `COc1cc2c(Nc3ccc(Cl)c(Cl)c3F)ncnc2cc1OCC1C[C@@H]2CN(C)C[C@H]2C1`, the Potency was 7.43 µM (active).
For `Oc1ccc([C@@H]2Oc3ccc(O)cc3[C@@H]3CCC[C@@H]32)cc1`, the Potency was 13.2 µM (active).
In the case of `FC(F)c1nc2ccccc2n1-c1nc(N2CCOCC2)nc(N2CCOCC2)n1`, the Potency is reported as 0.0743 µM (active).
For `C=C1C(=CC=C2CCC[C@]3(C)[C@@H]([C@H](C)CCCC(C)(C)O)CC[C@@H]23)C[C@@H](O)C[C@@H]1O`, the Potency was 13.2 µM (active).
